From PubChem BioAssay
A number with no mark means an inactive call. How the calls were made is not given here.

experiment: inhibitors of hydroxyurea-induced Chk1 phosphorylation, primary screen, imaging, HeLa, phospho-Chk1 antibody, percent positive cells (AID 1186); details: hydroxyurea-induced phospho-Chk1 immunofluorescence imaging, higher = more signal

Row | SMILES | z-score
1 | COc1cc2c(cc1O)C(c1ccc(CN3CCCC3)cc1)N(Cc1cccc(OC(F)(F)F)c1)CC2 (stereo unspecified) | 0.0325
2 | Cc1c(NC(=O)/C(C#N)=C/c2ccc(Cl)cc2)c(=O)n(-c2ccccc2)n1C | -0.0496
3 | COCCOC(=O)N1C(=O)[C@@]2(c3cc(C#CC4(O)CCCCCC4)ccc31)[C@H](c1ccccc1OCCO)N1[C@H](c3ccccc3)[C@H](c3ccccc3)OC(=O)[C@H]1[C@@H]2C(=O)N1CCCCCCC1 | -0.531
4 | CN1C(=O)[C@]2(CCS(=O)(=O)c3ccccc3)N=C(c3ccc(OCCCO)cc3)O[C@@H]2c2ccccc21 | -0.122
5 | CCOC(=O)C1=CC[C@@H](c2ccccc2)N(S(=O)(=O)C[Si](C)(C)C)[C@H]1c1ccccc1 | 0.587
6 | CCCCN1CC=CC23O[C@@H]4C=CCOC(=O)[C@@H]4[C@H]2C(=O)N(C(CO)C(C)C)[C@@H]3C1=O (stereo partly specified) | 0.216
7 | [N-]=[N+]=NCc1ccccc1C[C@]1(C(=O)N2CCOCC2)N=C(c2ccc(OCCCO)cc2)O[C@H]1c1ccccc1CN=[N+]=[N-] | -0.597
8 | COCCOC(=O)N1C(=O)[C@@]2(c3cc(C#CC4(O)CCCCCC4)ccc31)[C@H](c1ccc(OCCO)cc1)N1[C@H](c3ccccc3)[C@H](c3ccccc3)OC(=O)[C@H]1[C@@H]2C(=O)N1CCCCCCC1 | -0.0238
9 | COCCOC(=O)N1C(=O)[C@@]2(c3cc(C#Cc4ccc(OC)cc4)ccc31)[C@H](c1ccc(OCCO)cc1)N1[C@H](c3ccccc3)[C@H](c3ccccc3)OC(=O)[C@H]1[C@@H]2C(=O)N1CCCCCCC1 | -0.318
10 | Cc1ccc(S(=O)(=O)N2[C@@H](c3ccccc3)C(C(=O)O)=CC[C@H]2c2ccc(C#N)cc2)cc1 | 0.0247
11 | COC(=O)Cn1c(C(=O)N(C)C)cc2c1C[C@H]1CN(C(=O)c3ccccc3)[C@@](Cc3ccc(OC)cc3)(C(=O)OC)[C@@H]21 | 0.0109
12 | CCOC(=O)C1=C[C@@H](C(C)(C)C)N(S(=O)(=O)c2ccc(C)cc2)[C@H]1c1ccccc1Cl | 0.271
13 | Cc1c(-c2ccc(-c3ccc(Cl)c(Cl)c3)o2)nc(-c2ccccc2)c2c1CO[Si]2(C(C)C)C(C)C | 0.0151
14 | N[C@@H](Cc1ccccc1)Cn1cc(C2(O)CCCCC2)nn1 | 0.43
15 | COC(=O)c1c(CC[C@@H](CO)NC(=O)N[C@@H](Cc2ccccc2)Cn2cc(-c3cncn3C)nn2)oc(C(C)=O)c1C(=O)OC | -0.331
16 | C=C(COC)C(=O)CC[C@@H](OC(C)=O)c1ccc(OCCO)cc1 | 0.0887
17 | CCOC(=O)C[C@H]1[C@H](OC(=O)Cc2ccc3c(c2)OCO3)[C@@H](NC(=O)c2ccccc2)c2cc(OCCCO)ccc2N1C(=O)Cc1ccc(OC)cc1 | -1.29
18 | COC(=O)[C@@]1(Cc2ccc(OC)cc2)[C@H]2c3cc(C(=O)N(C)C)n(Cc4ccsc4Br)c3C[C@H]2CN1C(=O)c1ccccc1 | 0.0352
19 | CN(C)C(=O)[C@]1(Cc2ccccc2)N=C(c2ccc(OCCCO)cc2)O[C@@H]1c1ccccc1 | -0.752
20 | O=c1cccc(-c2ccccc2C(F)(F)F)o1 | -0.968
21 | COCCOC(=O)N1C(=O)[C@@]2(c3cc(C#CCCO)ccc31)[C@H](c1ccc(O)cc1)N1[C@H](c3ccccc3)[C@H](c3ccccc3)OC(=O)[C@H]1[C@@H]2C(=O)N1CCc2cc(OC)c(OC)cc2C1 | -0.0202
22 | COCCCNC(=O)[C@@H]1c2ccccc2C(=O)N(Cc2cc(C(F)(F)F)cc(C(F)(F)F)c2)[C@H]1c1ccc(CO)cc1 | -0.334
23 | CN(C)C(=O)[C@]1(Cc2ccccc2CN=[N+]=[N-])N=C(c2ccc(OCCCO)cc2)O[C@@H]1c1ccccc1N=[N+]=[N-] | -0.72
24 | C=CC[C@@]12N=C(c3ccc(OCCCO)cc3)O[C@@H]1c1ccccc1N(Cc1ccccc1)C2=O | 0.0198
25 | COCCOC(=O)N1C(=O)[C@@]2(c3cc(C#CC4(O)CCCCCC4)ccc31)[C@H](c1ccc(OCCO)cc1)N1[C@H](c3ccccc3)[C@H](c3ccccc3)OC(=O)[C@H]1[C@@H]2C(N)=O | -0.0641
26 | O=C1O[C@H](c2ccccc2)[C@H](c2ccccc2)N2[C@H]1[C@@H](C(=O)N1CCN(c3ncccn3)CC1)[C@]1(C(=O)Nc3ccccc31)[C@H]2c1ccc(O)cc1 | 0.746
